An excerpt weighted towards active compounds, which were near 7.3% of everything screened.
ELG1 genotox: qHTS screen for small molecules that induce genotoxicity in human embryonic kidney (HEK293T) cells expressing luciferase-tagged ELG1 | HEK293T ELG1-luciferase reporter, luminescence, 16 h | Potency, µM (doses to about 46 µM), inactives show at the top dose activity change, positive = activation, usual class: activators | actives 1.3% (n = 330,000); note: % of control where 0% means no effect; nearly all actives have a fitted effect of over 60% in size
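DMSO vehicle served as control against compound-treated ELG1-luciferase HEK293T cells; exposure lasted 16 hr at 37 °C and 5% CO2, followed by ONE-Glo luminescence detection after 30 min.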
Rab9 prom act: qHTS Assay for Rab9 Promoter Activators; Huh7 Rab9 promoter-luciferase reporter, luminescence, 24 h; Potency, µM (highest dose often 9.22 µM), for inactives: at the highest dose activation, negative = inhibition, most hits filed as activators; actives 2.8% (n = 320,000); AID 485297, 2010; note: % of control where 0% means no effect; nearly all actives have a fitted effect of over 60% in size
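Luminescence from Amplite-detected luciferase (10 minutes, ambient) reports Rab9 promoter activation. Before that, stable Rab9-luciferase Huh7 cells (1500/well, reduced-serum OP-MEM I plus 10% FBS) were exposed to compound for 24 hours at 37C.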
NPC1 prom act: qHTS Assay for NPC1 Promoter Activators | Huh7 NPC1 promoter luciferase reporter, 24 h | Potency, µM (highest dose often 9.22 µM), for the others: top-dose activation, most hits filed as activators | actives 2.4% (n = 320,000) | AID 485313, 2010; note: % of control where 0% means no effect; nearly all actives have a fitted effect of over 60% in size
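Luciferase expression driven by the NPC1 promoter was measured in stably transfected Huh7 cells after a 24 h compound incubation, using a luciferase reagent and a luminescence read.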
FLuc modulator: qHTS profiling assay for firefly luciferase inhibitor/activator using purifed enzyme and Km concentrations of substrates (counterscreen for miR-21 project); Luciferin 4-monooxygenase (Photinus pyralis), P08659; purified FLuc, Km substrates, luminescence inhibition; Potency, µM (highest dose often 57.5 µM), for the others: at the top dose activity change, negative = inhibition, usual class: inhibitors; actives 6.9% (n = 360,000); AID 588342, 2011;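 note: plate controls were vehicle for no effect and reference inhibitor for full effect; nearly all actives have a fitted effect of over 55% in size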
Target sequence (P08659 whole entry, looked up): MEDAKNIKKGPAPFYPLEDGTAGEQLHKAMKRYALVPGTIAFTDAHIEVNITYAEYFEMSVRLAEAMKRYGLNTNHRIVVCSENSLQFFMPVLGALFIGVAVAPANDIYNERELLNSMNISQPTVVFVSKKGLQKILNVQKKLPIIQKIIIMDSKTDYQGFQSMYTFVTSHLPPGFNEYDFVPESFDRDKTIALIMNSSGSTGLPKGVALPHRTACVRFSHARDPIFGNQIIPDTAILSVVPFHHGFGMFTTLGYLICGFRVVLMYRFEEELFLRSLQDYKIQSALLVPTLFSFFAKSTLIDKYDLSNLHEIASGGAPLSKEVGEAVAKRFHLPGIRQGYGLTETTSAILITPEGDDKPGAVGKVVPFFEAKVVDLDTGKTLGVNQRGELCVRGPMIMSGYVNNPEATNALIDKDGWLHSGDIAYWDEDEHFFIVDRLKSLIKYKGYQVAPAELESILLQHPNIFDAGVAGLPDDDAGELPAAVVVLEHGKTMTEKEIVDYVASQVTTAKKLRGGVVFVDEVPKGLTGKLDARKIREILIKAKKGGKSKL
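Purified P. pyralis luciferase (10nM final) with 10uM D-luciferin and 10uM ATP (Km levels) in 50mM Tris acetate pH 7.5, 10mM Mg acetate, 0.01% Tween-20, 0.05% BSA; qHTS 6-point titration, ~60 µM downward; luminescence read.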
Luc counter: Counterscreen for Luciferase (Kinase-Glo TM) Inhibition | Kinase-Glo luciferase, ATP luminescence, 8 min | actives 0.28% (n = 200,000) | Luciferin 4-monooxygenase (Photuris pensylvanica), Q27757 | Potency, µM (highest dose often 38.3 µM), inactives show at the top dose activity change, negative = inhibition, most hits filed as inhibitors; note: % is set by controls: 0 for no effect and ±100 for the full control effect; nearly all actives have a fitted effect of over 60% in size
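Compounds were added to a substrate mix at pH 7.2 (50 mM imidazole, 10 uM ATP, within the enzyme's linear range), followed by Kinase-Glo detection reagent; luminescence was measured after 8 minutes at ambient temperature.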
SMN2 splice enh: qHTS Assay for Enhancers of SMN2 Splice Variant Expression | AID 1458, 2008 | Potency, µM (series often up to 46.1 µM), without a hit: top-dose activity change, positive = activation, actives largely listed as activators | actives 2.8% (n = 210,000) | HEK293 SMN2-luciferase splicing reporter, luminescence, 30-36 h; note: % of control where 0% means no effect; nearly all actives have a fitted effect of over 55% in size
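HEK293 cells carry an SMN2 minigene-luciferase reporter in which exon 7 inclusion puts luciferase in frame. Cells were seeded at 2000 cells/well, attached for 10-12 hours, then exposed to compounds for 30-36 hours at 37C before ONE-Glo luminescence.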
* = called active by the depositor; ? = inconclusive; . = no result shown; [ ] = another dose, or the depositor's remark. Calls come from the whole dose curve; as a rule, active = well fitted curve in the direction sought with a large enough effect; inconclusive = small, poorly fitted or top-dose-only effect, or another doubt; inactive = no such curve, though single readings can be large; an effect the other way counts as inactive or inconclusive. Potency is the fitted concentration of half-maximal effect.

SMILES | ELG1 genotox | Rab9 prom act | NPC1 prom act | FLuc modulator | Luc counter | SMN2 splice enh
CCc1ccccc1NC(=O)c1cc(-c2ccc(OC)cc2)on1 | 2% | 12% | 3% | -1% | . | 3%
N#CC1=C2Sc3ccccc3N2CCCC1=O | ? | ? | ? | -19% | -4% | 6%
c1ccc(CNc2ccc3c(c2)ncn3C2CCCCC2)nc1 | 11% | ? | ? | 13µM* | 3% | 28%
O=S(=O)(NCC(c1cccs1)S(=O)(=O)c1ccccc1)c1ccc(F)cc1 (configuration not stated) | . | . | . | 4% | . | .
C/C(=N\NC(=O)c1ccc(-c2ccccc2)cc1)c1cccc(N)c1 | 2% | 21% | 8% | ? | -2% | .
Cc1cc(C)n(CC(C)NC(=O)CCc2nnc(CCc3ccccc3)o2)n1 (configuration not stated) | 4% | 16% | 0% | -2% | 3% | .
O=C(Nc1cccc(Cl)c1)c1ccc2ncsc2c1 | ? | 3.5µM* | 4µM* | 19µM* | . | .
COc1ccccc1NC(=O)c1cc(-c2ccc(C)o2)nc2ccccc12 | -1% | 13% | -1% | 7.6µM* | . | .
Nc1nonc1-c1nc2ccccc2n1Cc1cccc(Cl)c1 | . | . | . | -9% | . | ?
COCCCNC(=S)NNC(=O)c1ccc(C(C)(C)C)cc1 | -4% | -2% | -2% | -4% | . | .
O=C(Cn1cc(S(=O)(=O)N2CCCC2)c(S(=O)(=O)N2CCCC2)c1)Nc1ccccc1 | . | . | . | -5% | . | .
Brc1ccccc1OCCOc1cccc2cccnc12 | 11% | -3% | -3% | 12µM* | -3% | ?
O=[N+]([O-])c1cccc(/C=N\Nc2ccc3ccccc3n2)c1O | . | . | . | . | -23%[7.66 µM] | -11%[9.22 µM]
O=C(/C=C/c1ccc([N+](=O)[O-])cc1)c1cccs1 | 5% | 12% | -1% | -17% | . | .
O=C(Nc1nc2ccccc2[nH]1)c1ccccc1F | ? | -22% | ? | 0.19µM* | 2µM* | .
CCCCOc1cccc(C(=O)N(Cc2ccc(Br)o2)C2CCS(=O)(=O)C2)c1 (configuration not stated) | . | . | . | -4% | . | .
Cc1nn(-c2ccccc2)c(Cl)c1/C=N/NC(=O)OC(C)(C)C | 9% | 2µM* | 2.8µM* | 15µM* | 5% | 18µM*
O=C(NNc1nc2ccccc2o1)c1ccccc1 | 16% | 0.79µM* | ? | 2.7µM* | . | .
CCCCNC(=O)CCCN1C(=O)c2ccccc2Sc2ncccc21 | . | . | . | 0% | . | .
COC(=O)c1ccc(C)c(NC(=O)CCc2ccc(OC)c(OC)c2)c1 | -16% | -10% | 0% | 5% | 6% | -32%
O=C(NCc1cccc(F)c1)c1ccc(-n2cnc3cccnc32)cc1 | . | . | . | -6% | . | .
CCOC(=O)c1c(C)[nH]c(C)c1S(=O)(=O)N(C)CC(=O)Nc1ccc(C)cc1Br | . | . | . | 4% | . | .
Cc1nn(-c2ccccc2)c(Cl)c1/C=N/NC(=O)c1ccco1 | ? | 2.5µM* | 3.2µM* | 3.8µM* | 2% | 22µM*
Cc1ccc(NC(=S)N/C(=N/S(=O)(=O)c2ccccc2)c2ccccc2)cc1 | 23µM* | 2% | 9% | 11µM* | -3% | -1%
CCOc1ccc(-c2nnc(-c3cccs3)o2)cc1OCC | ? | ? | 3.5µM* | ? | -1% | 24%
O=[N+]([O-])c1cccc(S(=O)(=O)Nc2ccc(-c3ccc(N4CCOCC4)nn3)cc2)c1 | -1% | 1% | 1% | 21µM* | . | .
Cc1cc(C(=O)Nc2c(C)nc3ccccn3c2=O)ccc1[N+](=O)[O-] | . | . | . | -4% | . | .
O=C(N/N=C\c1cccc(Cl)c1)c1n[nH]c2c1CCCC2 | ? | 0.71µM* | 2.5µM* | 1.7µM* | -8% | 13µM*
CCOc1ccc(C(=O)COC(=O)c2cc(=O)[nH]c3ccccc23)cc1 | 1% | 2% | -1% | 1.3µM* | . | .
CCOCCn1ccc2c(OCC(=O)Nc3ccc(C(N)=O)cc3)cccc2c1=O | . | . | . | -7% | . | .

Compound activity from PubChem BioAssay.
